Screening data: PubChem, several laboratories
A selection: hits, their analogues and other compounds. The true share with any hit is near 3.4%.
APP 5'UTR act – activators of APP 5'UTR luciferase reporter, primary screen, SH-SY5Y cells; activation, % at 2 µM; hit rate 1% among 190,000; SH-SY5Y APP 5'UTR luciferase reporter, luminescence; zero percent = DMSO vehicle wells;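 active = activation above a set limit, based on mean plus 3 SD of controls, cut at about 140% in these data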
NF-kB expr up – activators of NF-kB expression in neurons, primary screen, cell-based, HTS; human neuronal cells, NF-kB reporter expression; stronger effect = higher value; fold change at 12.5 µM; hit rate 1.6% among 190,000; AID 1239, 2008; in the data active = fold change above about 3.3
hcDAF-12 act – H. contortus DAF-12 nuclear receptor activators, primary screen, cell-based, luminescence, HEK293, lit1-tk-luc reporter. HEK293 hcDAF-12 lit1-tk-luc reporter; 0% DMSO, 100% Δ7-dafachronic acid. activation, % at 6.8 µM. hit rate 1.4% among 370,000. AID 652067, 2013;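 active = activation above the mean of all tested compounds plus 3 SD, cut at about 5.5% in these data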
ssDAF12 agonist – S. stercoralis DAF-12 nuclear receptor activators, primary screen, cell-based, luminescence, HEK293, GRIP1 co-expression, lit1-tk-luc | Nuclear hormone receptor DAF-12 (Strongyloides stercoralis) | HEK293 ssDAF-12/GRIP1 lit1-tk-luc reporter; % of 3 µM dafachronic acid response | activation, % at 6.8 µM | hit rate 1% among 370,000 | AID 652126, 2013;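 active = activation above the mean over all tested compounds plus 3 SD, cut at about 0.9% in these data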
hgDAF12 agonist – H. glycines DAF-12 receptor agonists, primary screen, cell-based, luminescence, HEK293, GAL4 fusion, UAS-luciferase | hit rate 1.8% among 370,000 | Nuclear hormone receptor DAF-12 (Heterodera glycines), GAL4 fusion | HEK293 GAL4-hgDAF12 UAS-luciferase reporter, agonist luminescence; normalized to butyrate control | AID 687014, 2013 | activation, % at 6.8 µM;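 active = activation above a cutoff set at the mean of all screened compounds plus 3 SD, cut at about 10% in these data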
LXR ag – LXR agonists, Gal4 luciferase reporter, confirmation, counter-screen for hcDAF-12 agonist project, cell-based, luminescence, HEK293, H. contortus campaign | shares compounds with hcDAF-12 act | activation, % at 6.8 µM | HEK293 Gal4-LXR tk-luc reporter, 24 h; normalized: DMSO 0%, positive control 100% | AID 743027, 2013 | 3,400 tested, under 10 active;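 active = mean percent activation of the reporter above a cutoff set as the average over tested compounds plus their standard deviation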
Target sequence (P55055 whole entry, looked up, the tested form may be a part): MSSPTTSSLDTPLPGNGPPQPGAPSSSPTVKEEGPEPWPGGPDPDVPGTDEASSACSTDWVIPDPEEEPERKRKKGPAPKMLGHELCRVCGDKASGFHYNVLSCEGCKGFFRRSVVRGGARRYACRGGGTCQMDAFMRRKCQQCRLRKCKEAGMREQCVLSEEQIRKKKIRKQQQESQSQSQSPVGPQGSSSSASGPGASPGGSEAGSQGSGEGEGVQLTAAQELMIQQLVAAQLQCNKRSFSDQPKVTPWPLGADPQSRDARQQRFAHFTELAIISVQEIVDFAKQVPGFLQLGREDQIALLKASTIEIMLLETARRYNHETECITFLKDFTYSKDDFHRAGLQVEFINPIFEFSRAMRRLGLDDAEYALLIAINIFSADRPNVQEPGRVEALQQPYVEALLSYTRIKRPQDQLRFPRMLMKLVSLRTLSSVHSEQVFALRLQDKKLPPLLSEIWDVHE
hcDAF12 conf – H. contortus DAF-12 receptor agonists, confirmation, cell-based, luminescence, HEK293, lit1-tk-luc, triplicate; hit rate 61% among 3,400; activation, % at 6.8 µM; shares compounds with hcDAF-12 act; HEK293 hcDAF-12 lit1-tk-luc reporter; % of Δ7-dafachronic acid response;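 active = mean activation across triplicate tests above the threshold derived from the earlier primary screen, cut at about 5.5% in these data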
Of the large screens only hits and unclear results are named; the others gave an inactive call (follow-up assays come after a bar, where shown).

CSc1cccc(NC(=O)c2cccc3cccnc23)c1	hcDAF-12 act 11.9, ssDAF12 agonist 2.3, hgDAF12 agonist 10.6 (no result: APP 5'UTR act, NF-kB expr up) | LXR ag inactive | hcDAF12 conf 8.5
O=C(Cn1c(-c2cncs2)nc2ccccc21)NCc1cccs1	none (no result: APP 5'UTR act, NF-kB expr up)
O=C(c1cc(-c2ccccc2Cl)on1)N1CCCC1	hcDAF-12 act 8.6, hgDAF12 agonist 12 (no result: APP 5'UTR act, NF-kB expr up) | LXR ag inactive | hcDAF12 conf 12
O=C(N/N=C1\CCCc2ccccc21)c1ccccc1Cl	none
CN1CC(=O)N2[C@@H](C[C@]3(c4c[nH]c5ccccc45)c4ccccc4N(S(=O)(=O)c4ccccc4)[C@H]23)C1=O	hcDAF-12 act 6.6 (no result: APP 5'UTR act, NF-kB expr up) | LXR ag inactive | hcDAF12 conf inactive
CCN1CCN(C(=O)c2cc3c(-c4ccc(Cl)cc4)nn(C)c3s2)CC1	hcDAF-12 act 7.6, ssDAF12 agonist 1.2 | LXR ag inactive | hcDAF12 conf 6.6
CC(=O)Nc1nc(-c2ccc(Cl)cc2)nc(C)c1C(C)=O	hcDAF-12 act 6.6, ssDAF12 agonist 4.1 | LXR ag inactive | hcDAF12 conf inactive
Nc1nc(-c2ccc(Oc3ccccc3)cc2)cs1	none (no result: APP 5'UTR act, NF-kB expr up)
O=c1oc2ccccc2c(Nc2cc3ccccc3cc2O)c1[N+](=O)[O-]	hcDAF-12 act 8.3, ssDAF12 agonist 1.0, hgDAF12 agonist 17 | LXR ag inactive | hcDAF12 conf 14
CN1C(=O)C[C@@](C#N)(C(=O)NCc2ccccc2)[C@H]1c1ccccc1	none (no result: APP 5'UTR act, NF-kB expr up)
CCn1c(Sc2nc(C)nc3scc(-c4cccs4)c23)n[nH]c1=O	none
Cc1ccccc1-c1ccc(C(=O)Nc2cccc(F)c2)o1	hcDAF-12 act 7.3 | LXR ag inactive | hcDAF12 conf 5.7
COc1ccc(-n2ncc3c(NCC(C)C)ncnc32)cc1	APP 5'UTR act 195, NF-kB expr up 7, hcDAF-12 act 9.8, hgDAF12 agonist 11 | LXR ag inactive | hcDAF12 conf 5.7
CCCCNCc1nc2ccccc2c(=O)[nH]1	none
CC(OC(=O)Cn1[nH]c(=O)c2ccccc2c1=O)C(=O)Nc1ccccc1[N+](=O)[O-] (centres undefined)	none (no result: APP 5'UTR act, NF-kB expr up)
O=C(Nc1ccc2ccccc2c1)C(c1ccccc1F)n1c(=O)c(-c2cc3ccccc3[nH]2)nc2ccccc21 (centres undefined)	none (no result: APP 5'UTR act, NF-kB expr up)
CCC(C)[C@H](NC(=O)C1COC(O)([C@H](Cc2ccccc2)NC(=O)[C@@H](NC(=O)OCc2ccccc2)C(C)C)CN1C)C(=O)N[C@H](C(=O)OC)C(C)C (some centres undefined)	none (no result: APP 5'UTR act, NF-kB expr up)
CC(=NNC(=O)CSc1nnc(-c2ccccc2)n1-c1ccccc1)c1ccc2ccccc2c1	none (no result: APP 5'UTR act, NF-kB expr up)
O=C(Nc1nc(-c2ccccc2)cs1)C1COc2ccccc2O1 (centres undefined)	none
O=[N+]([O-])c1ccc(-c2ccc(C=Nc3cccc4ccccc34)o2)cc1	hcDAF-12 act 6.8 | LXR ag inactive | hcDAF12 conf inactive
Cc1ccc2nc(CSc3nc(C)ccc3C#N)[nH]c2c1	hcDAF-12 act 18.8, ssDAF12 agonist 1.4, hgDAF12 agonist 18.3 | LXR ag inactive | hcDAF12 conf 26.3
Fc1ccc(-c2nc3ccc(Br)cn3c2Cc2ccsc2)cc1	none (no result: APP 5'UTR act, NF-kB expr up)
COc1cccc(NC(=O)c2cc3ccccc3cc2OC)c1	hcDAF-12 act 8.4 (no result: APP 5'UTR act, NF-kB expr up) | LXR ag inactive | hcDAF12 conf 9.3
Cc1ccc(C(=O)/C=C/c2c[nH]c3ccccc23)cc1	NF-kB expr up 3.5, hcDAF-12 act 8.6 | LXR ag inactive | hcDAF12 conf inactive
Cc1onc(C(=O)N2CCOCC2)c1[N+](=O)[O-]	hcDAF-12 act 7.2 | LXR ag inactive | hcDAF12 conf inactive
C/C(=N\NC(=O)c1cc(C)oc1C)c1ccc2ccccc2c1	hcDAF-12 act 7.2, hgDAF12 agonist 11.5 (no result: APP 5'UTR act, NF-kB expr up) | LXR ag inactive | hcDAF12 conf inactive
O=c1c2cc(F)ccc2[nH]c(=S)n1CCCN1CCOCC1	hcDAF-12 act 10.6 | LXR ag inactive | hcDAF12 conf inactive
O=C(OCC#CCSc1nnc(-c2ccccc2F)o1)c1ccc(F)cc1	none (no result: APP 5'UTR act, NF-kB expr up)
COc1ccc2nc(C)cc(Nc3ccc(N4CCN(C)CC4)cc3)c2c1	hcDAF-12 act 13, ssDAF12 agonist 0.9 (no result: APP 5'UTR act, NF-kB expr up) | LXR ag inactive | hcDAF12 conf 12
O=C(N/N=C/c1ccccn1)c1cc(-c2ccccc2Cl)n[nH]1	none
NCCCn1c(C(=O)c2ccc(Cl)cc2)c2ccc(C(F)(F)F)cc2[n+]1[O-]	none (no result: APP 5'UTR act, NF-kB expr up)
CCOc1ccc(NC(=O)Nc2cccs2)cc1	NF-kB expr up 4.52, hcDAF-12 act 7.3, hgDAF12 agonist 10.7 (no result: APP 5'UTR act) | LXR ag inactive | hcDAF12 conf inactive
O=c1cc(-c2ccccc2)oc2ccc3ccccc3c12	hcDAF-12 act 8.7 (no result: APP 5'UTR act, NF-kB expr up) | LXR ag inactive | hcDAF12 conf 9.8
COc1ccccc1NC(CC(=O)c1ccccc1)C(=O)OCC(=O)c1ccc(C)c(C)c1 (centres undefined)	hcDAF-12 act 17.5, ssDAF12 agonist 3.3, hgDAF12 agonist 22.2 | LXR ag inactive | hcDAF12 conf 11.9
COC(=O)[C@H]1C[C@@]2(CC=C(C)C)c3ccccc3N(C(=O)OC(C)(C)C)[C@H]2N1C(=O)OC(C)(C)C	none (no result: APP 5'UTR act, NF-kB expr up)
CCOC(=O)C1(CCCc2ccccc2)CCN(C(=O)CN2CCOC2=O)CC1	none
Cc1ccc(NCC(=O)N/N=C/c2cc3ccccc3nc2Cl)cc1	hcDAF-12 act 7.6, ssDAF12 agonist 2.0, hgDAF12 agonist 13.5 | LXR ag inactive | hcDAF12 conf 5.6
CCCCN(CC)CCNC(=O)c1cc2c(-c3ccc(Cl)cc3)nn(C)c2s1	hcDAF-12 act 10.3, ssDAF12 agonist 1.3 (no result: APP 5'UTR act, NF-kB expr up) | LXR ag inactive | hcDAF12 conf 10.8
O=C(/C=C/c1ccc([N+](=O)[O-])cc1)NCc1ccccn1	none
O=C(Nc1ccccn1)c1cc2ccccc2o1	hcDAF-12 act 10.3 | LXR ag inactive | hcDAF12 conf 13.1
CCCCNC(=O)C[C@@H]1C[C@]2(C(=O)OCC)CCC3=C2N(CCC3)C1=O	none (no result: APP 5'UTR act, NF-kB expr up)
CCCC(=O)N1CCC[C@]2(CC[C@H](CCC(=O)OCC)O2)C1	none (no result: APP 5'UTR act, NF-kB expr up)
Cc1cc(N=Nc2c(O)c3ccccc3[nH]c2=O)ccc1N=Nc1ccc(C(=O)N(C)C)cc1	none (no result: APP 5'UTR act, NF-kB expr up)
COC(=O)CC1CCc2cc(C)cc(C(=O)CC(C)C)c2O1 (centres undefined)	none (no result: APP 5'UTR act, NF-kB expr up)
C=CCN(Cc1ccc(OC)cc1OC)C(C#CCCCC)c1ccccc1 (centres undefined)	none (no result: APP 5'UTR act, NF-kB expr up)
CCOc1ccc(-n2c(SCC(=O)Nc3ccc(Oc4ccccc4)cc3)nnc2-c2ccncc2)cc1	none (no result: APP 5'UTR act, NF-kB expr up)
N#C/C(=C\c1ccc(-c2nc3ccccc3s2)o1)C(N)=O	hcDAF-12 act 6.8 (no result: APP 5'UTR act, NF-kB expr up) | LXR ag inactive | hcDAF12 conf inactive
